This is an account of results in PubChem BioAssay AID2384 (Southern Research Specialized Biocontainment Screening …, 2010).

About 1,100 (48%) of roughly 2,300 compounds were called active. How the calls were made is not given here. So high a share suggests a set chosen from earlier hits. This is one part of the list. Entries that show only a call come without a potency. Potency and affinity values are given separately.

This assay can be described thus: inhibitors in S. typhi counter-screen strain, dose response, counter-screen for PhoP regulon inhibitor project, fluorescence, 4 h (AID 2384). The conditions noted are these: S. typhi GFP reporter counter-screen; series mostly up to 150 µM. A general note: Counterscreens check selectivity or assay interference.
Broadly, the inhibition is the drop in the measured response relative to a control, in per cent. Consider `Nc1nonc1C(=O)NCCN=Cc1cc(Cc2ccccc2)cc(Br)c1O`, for which the inhibition entry is “inactive”.

On to `CCN(CC)Cc1c(C(=O)N/N=C/c2cccs2)nnn1-c1nonc1N`, for which the inhibition result was “inactive”.

As to `CCOC(=O)c1c(C)[nH]c(C(=O)CN2C(=O)NC(C)(c3ccc4ccccc4c3)C2=O)c1C` (stereo not given), the inhibition result was “inactive”.

As for `CCOC(=O)C(NC(=O)c1cccnc1)(Nc1cccc(C)n1)C(F)(F)F` (stereo not given), the inhibition result is “inactive”.

For `Nc1[nH]c(=O)ncc1F`, the inhibition result is “inactive”.

In the case of `CCN(CC)Cc1c(C(=O)N/N=C/c2cccc3ccccc23)nnn1-c1nonc1N`, the inhibition entry is “inactive”.

As to `O=C(Nc1cccnc1)c1cc(Br)c(Br)s1`, the inhibition entry is “inactive”.

On to `N#CCC(=O)N/N=C/c1ccccc1Cl`, for which the inhibition result was “inactive”.

Turning to `COc1ccc(/C=N/NC(=O)c2cccnc2)cc1`, the inhibition entry was “inactive”.

Regarding `O=C(N/N=C/c1cccnc1)c1cccc(Cl)c1`, the inhibition result was “inactive”.

For `CCN(CC)S(=O)(=O)c1cc(NC(=O)C2Cc3ccccc3C(=O)O2)ccc1C` (stereo not given), the inhibition entry was “inactive”.

In the case of `Cc1ncc([N+](=O)[O-])n1CC(=O)NC1CCCC1`, the inhibition result is “inactive”.

Turning to `CC(C)C(c1nnnn1Cc1ccccc1)N(CCCO)Cc1cc2cc3c(cc2[nH]c1=O)OCO3` (stereo not given), the inhibition result was “inactive”.

`COC(=O)c1ccc(CSc2ccc3nnc(-c4ccc(OC)c(OC)c4)n3n2)o1`: the inhibition result was “inactive”.

As to `CCOc1ccc2nnnn2n1`, the inhibition entry was “inactive”.

For `Cc1ccsc1/C=N/NC(=O)c1ccncc1`, the inhibition result is “inactive”.

For `Cc1ccsc1/C=N/Nc1ccc(C(=O)O)cc1`, the inhibition result was “inactive”.

For `CCOC(=O)C1Nc2c(F)cc(C)cc2C2c3ccccc3CC12` (stereo not given), the inhibition result was “inactive”.

With `CC1(C)CC(=O)C(C=NCC2CCN(C(=O)Cc3ccccc3)CC2)=C(O)C1`, the inhibition entry is “inactive”.

Take `CC(C)c1ccc(NC(=O)CSc2nnc(-c3ccccn3)n2C)cc1`: the inhibition result is “inactive”.

For the molecule `Cc1ccc(/C=N/NC(=O)CSc2nc3ccccc3n2C)s1`, the inhibition entry was “inactive”.

As for `COc1ccc(NC(=O)CC2Sc3ncnn3C2=O)cc1` (stereo not given), the inhibition entry was “inactive”.

Regarding `COc1ccc(CCNC2CCCCC2)cc1`, the inhibition entry was “inactive”.

Regarding `O=Cc1cc(CCC(=O)O)ccc1O`, the inhibition result was “inactive”.

In the case of `CCOC(=O)c1ccc(NC(=O)CSc2nc(N3CCOCC3)nc(N3CCOCC3)n2)cc1`, the inhibition entry is “inactive”.

For the molecule `CCOC(=O)c1ccc(NC(=O)c2cc3c(s2)CCC3)cc1`, the inhibition entry is “inactive”.

Consider `CCCCOc1ccc(CN2CCC(O)CC2)cc1`, for which the inhibition entry was “inactive”.

With `CCCCCCOc1ccc(N2C(=O)CC(SC(=NCC)NCC)C2=O)cc1` (stereo not given), the inhibition result was “inactive”.

As for `Cc1cc(C)n2nc(SCn3nnc4ccccc4c3=O)nc2n1`, the inhibition result was “inactive”.

For the molecule `Cc1ccc(NC(=O)CSc2ccc(-c3ccco3)nn2)cc1`, the inhibition result was “inactive”.

For `O=C(CCNC(=O)c1ccco1)Nc1cccc(Br)c1`, the inhibition result is “inactive”.

`CCC1(CC)C(=O)NC(=O)NC1=Nc1cccc(OC)c1`: the inhibition entry was “inactive”.

Turning to `Cc1ccc(N2C(N)=C(C#N)C(c3cccnc3)C3=C2CC(C)(C)CC3=O)cc1` (stereo not given), the inhibition result is “inactive”.

With `C=CCSc1nnc(NC(=O)CSc2nc3ccccc3o2)s1`, the inhibition entry was “inactive”.

As for `COc1ccccc1C(=O)NNC1=C(C(=O)C(F)(F)F)CCC1`, the inhibition entry was “inactive”.

As for `Cc1cc(C)c(-n2nnnc2SC(C)C)c(C)c1`, the inhibition result is “inactive”.

As for `COc1cc2c(cc1OC)[C@H](Cc1ccc(O)cc1)NCC2`, the inhibition entry was “inactive”.

For the molecule `Cc1cccc(N2CCN(C(=O)CCN3C(=S)NC(C)(C)CC3C)CC2)c1C` (stereo not given), the inhibition entry is “inactive”.

As to `COc1cc2c(cc1OC)CN(C(=O)CCCN1C(=O)c3ccccc3C1=O)CC2`, the inhibition entry is “inactive”.

For `COc1ccc(C(=O)Oc2cc(C(=S)N3CCOCC3)ccc2OC)cc1`, the inhibition entry is “inactive”.

Consider `Cc1c(-n2c(SCC(=O)C(C)(C)C)nc3ccccc3c2=O)c(=O)n(-c2ccccc2)n1C`, for which the inhibition entry was “inactive”.

For `NC(=O)c1cc(C(=O)c2ccc(Cl)cc2Cl)c[nH]1`, the inhibition entry was “inactive”.

In the case of `NC(=O)c1ccc[n+](CC(=O)c2cccc([N+](=O)[O-])c2)c1`, the inhibition result is “inactive”.

Turning to `O=Cc1ccc(N2CCCCCC2)cc1`, the inhibition result was “inactive”.

Regarding `CC(C)CN1CCN(Cc2cnc(N3CCOCC3)s2)CC1CCO` (stereo not given), the inhibition entry was “inactive”.

Consider `O=C1c2ccccc2NC(c2cccc([N+](=O)[O-])c2)N1CCc1ccccc1` (stereo not given), for which the inhibition result is “inactive”.

As to `CN1C(=O)/C(=C2/C=Cc3ccccc3N2CCCS(=O)(=O)O)SC1=S`, the inhibition entry was “inactive”.

For the molecule `CCOC(=O)c1nc(C)n(-c2cc(Cl)ccc2Cl)n1`, the inhibition result is “inactive”.

For the molecule `COc1ccccc1C1CN(c2ccc(F)cc2F)N=C1c1cccs1` (stereo not given), the inhibition entry is “inactive”.

Take `Cc1n[nH]c(=O)nc1NCCc1ccccc1`: the inhibition entry is “inactive”.

With `Cc1cccc(OCCSc2nnc(-c3ccoc3C)n2C)c1`, the inhibition result is “inactive”.

Regarding `CC(C)CC(=O)N1CCN(C(=O)CCC2CCCC2)CC1`, the inhibition entry is “inactive”.

For `Cc1cccc(NC(=O)C2CCCN2S(=O)(=O)c2ccc3c(c2)n(C)c(=O)c(=O)n3C)c1` (stereo not given), the inhibition result is “inactive”.

As for `O=C(CCN1CCOCC1)Nc1ccccc1`, the inhibition result was “inactive”.

Regarding `O=C(Nc1ccc(Cl)cc1)N1CCCN(Cc2ccccc2F)C1`, the inhibition result was “inactive”.

As to `Cc1cc(=O)oc2ccc(OCC(=O)N3CCC(C)CC3)cc12`, the inhibition result was “inactive”.

For the molecule `O=C(COc1ccc(Cl)cc1)N1CCN(C2CCCC2)CC1`, the inhibition entry was “inactive”.

Regarding `O=C(O)COc1ccc(F)cc1Br`, the inhibition result was “inactive”.

As to `O=C(/C=C/c1ccc(Cl)cc1Cl)NCc1ccncc1`, the inhibition entry was “inactive”.

Take `CCCSc1nc2cc(OC)c(OC)cc2c(=N)n1CCCN1CCOCC1`: the inhibition result is “inactive”.

`COc1ccccc1Nc1nc(Cl)c(C=O)s1`: the inhibition entry is “inactive”.

With `COc1ccccc1-n1nc(C(=O)NCc2ccco2)c2ccccc2c1=O`, the inhibition entry is “inactive”.

With `CC(C)(C)c1ccc(NC(=O)NCc2ccco2)cc1`, the inhibition result was “inactive”.

As for `CC(C)(C)c1nc(SCC(=O)NCc2ccco2)c2ccccc2n1`, the inhibition result is “inactive”.

As to `CCOC(=O)c1cc(-c2ccncc2)nc2c1c(C)nn2-c1ccccn1`, the inhibition result was “inactive”.

On to `COc1cc(C(c2nnnn2C2CCCC2)N2CCN(C)CC2)cc(OC)c1OC` (stereo not given), for which the inhibition result is “inactive”.

For the molecule `COc1ccc(N=CC2=C(Nc3ccc(OC)cc3)c3c(C)nn(-c4ccccn4)c3CC2)cc1`, the inhibition result was “inactive”.

On to `Cc1cc(C)nc(SCC(=O)Nc2sc3c(c2C#N)CCC(C)C3)n1` (stereo not given), for which the inhibition entry was “inactive”.

Take `O=C(CSc1nc2c(c(=O)n1-c1ccc(F)cc1)SCC2)NCc1ccco1`: the inhibition entry was “inactive”.

Regarding `O=C(CSc1ncc(-c2ccc(F)cc2)[nH]1)NCc1ccco1`, the inhibition entry was “inactive”.

For `Oc1ccccc1N=Cc1c(O)ccc2oc3c(c12)CCCC3`, the inhibition result was “inactive”.

Regarding `CCCCOc1ccc(C2=NNC(=O)CC2)cc1`, the inhibition result was “inactive”.

Consider `Cc1c(C(=O)Nc2ccncc2)sc2nc(-c3ccc(F)cc3)cn12`, for which the inhibition entry is “inactive”.

Take `Cc1ccc(C(=O)Nc2ccc3c(c2)ncn3C)cc1`: the inhibition entry was “inactive”.

As for `Cc1cc(C)c([C@@H]2C[C@H]3CN(C4CCCC4)C(=O)[C@]34CCCN24)c(-n2cccn2)c1`, the inhibition entry was “inactive”.
